Measurements as given in the supplement of paper PMC10849652.
Targets with a hit are over-represented here; the source holds about 7,900 in all. About 0.6% of all pairs of compound and target were hits.

Columns and labels:
Assay in all cases: log2 fold change, soluble protein after heating vs DMSO (PISA); higher = thermal stabilisation; K562 cells, 10 uM, 30 min; active = over 0.2 and 3.5 SD of the protein, either way, in both replicates (recomputed)
erlotinib = compound: C#Cc1cccc(Nc2ncnc3cc(OCCOC)c(OCCOC)cc23)c1 [erlotinib]
Method in brief: (§1)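 K562 cells at 2×10^6 cells/mL were treated for 30 min with 10 μM compound, and aliquots were heated for 3 min over 48°C-58°C before pooling. Extraction used PBS with 0.5% NP-40 at 4°C, and soluble protein was the supernatant after 21,000xg for 90 min, measured by TMTpro 16plex LC-MS/MS with channel sums equalised. Thermal stability values, relative to control samples and from duplicates, are log2 fold changes.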

[1] = compound: C/C(=N\NC(=O)C1=CC(=CC=C1)S(=O)(=O)N2CCOCC2)/C3=C(C=CC(=C3)Cl)O
Method in brief: as §1

[2] = compound: C1=CC(=C(C=C1Cl)C2=NC3=NC=CN=C3C(=N2)NC4=CC=NC=C4)F
Method in brief: as §1

[3] = compound: C1=CC(=CC=C1C2=NC3=C(N2)C=C(C=C3)C(=O)N)OC4=CC=C(C=C4)Cl
Method in brief: as §1

[4] = compound: C1=CC2=C(C=CC(=C2)/C=C\3/C(=O)NC(=NCC4=CC=CS4)S3)N=C1
Method in brief: as §1

[5] = compound: C1=CC2=NC=CN=C2C=C1/C=C/3\C(=O)NC(=O)S3
Method in brief: as §1

[6] = compound: C1=CC=C(C=C1)C2=NC(=C(N2)C3=CC=NC=C3)C4=CC(=C(C=C4)Cl)O
Method in brief: as §1

[7] = compound: C1=CC=C2C(=C1)C3=NNC4=CC=CC(=C43)C2=O
Method in brief: as §1

[8] = compound: C1CCN(C1)C(=O)NC2=CC=CC(=C2)NC3=NC=C(C(=N3)NCCC4=CN=CN4)Br
Method in brief: as §1

[9] = compound: C1CN(CCC1(CC2=CC=C(C=C2)Cl)N)C3=NC=NC4=C3C=CN4
Method in brief: as §1

IRAK-1-4 Inhibitor I = compound: C1COCCN1CCN2C3=CC=CC=C3N=C2NC(=O)C4=CC(=CC=C4)[N+](=O)[O-] [IRAK-1-4 Inhibitor I]
Method in brief: as §1

[10] = compound: CC(=O)c1cnc2ccc(-c3cc(Cl)c(O)c(Cl)c3)nc2c1N[C@H]1CC[C@H](CN(C)C)CC1
Method in brief: as §1

ralimetinib = compound: CC(C)(C)Cn1c(N)nc2ccc(-c3[nH]c(C(C)(C)C)nc3-c3ccc(F)cc3)nc21 [ralimetinib]
Method in brief: as §1

[11] = compound: CC(C)(O)CC(=O)NCCn1ccc2ncnc(Nc3ccc(Oc4cccc(C(F)(F)F)c4)c(Cl)c3)c21
Method in brief: as §1

[12] = compound: CC(C)C1=C2N=C(C=C(N2N=C1)NCC3=CC=CC=C3)NCCCCCCN
Method in brief: as §1

[13] = compound: CC(C)C[C@@H](C=O)NC(=O)[C@H](CC(C)C)NC(=O)[C@H](CC(C)C)NC(=O)OCc1ccccc1
Method in brief: as §1

pinometostat = compound: CC(C)N(C[C@H]1O[C@@H](n2cnc3c(N)ncnc32)[C@H](O)[C@@H]1O)[C@H]1C[C@@H](CCc2nc3cc(C(C)(C)C)ccc3[nH]2)C1 [pinometostat]
Method in brief: as §1

[14] = compound: CC1=C(C(CC(=O)N1)C2=CC=C(C=C2)C(F)(F)F)C(=O)NC3=C(C=C4C(=C3)C=NN4)F
Method in brief: as §1

[15] = compound: CC1=C(C2=C(C=C1)C(=O)C3=CC=CC=C3N2CCCN)C
Method in brief: as §1

ibrutinib = compound: C=CC(=O)N1CCC[C@@H](n2nc(-c3ccc(Oc4ccccc4)cc3)c3c(N)ncnc32)C1 [ibrutinib]
Method in brief: as §1

Measured: log2 fold change

CLCN3 isoform 2 (UniProt P51790)
UniProt P51790, sequence (P51790 whole entry, looked up): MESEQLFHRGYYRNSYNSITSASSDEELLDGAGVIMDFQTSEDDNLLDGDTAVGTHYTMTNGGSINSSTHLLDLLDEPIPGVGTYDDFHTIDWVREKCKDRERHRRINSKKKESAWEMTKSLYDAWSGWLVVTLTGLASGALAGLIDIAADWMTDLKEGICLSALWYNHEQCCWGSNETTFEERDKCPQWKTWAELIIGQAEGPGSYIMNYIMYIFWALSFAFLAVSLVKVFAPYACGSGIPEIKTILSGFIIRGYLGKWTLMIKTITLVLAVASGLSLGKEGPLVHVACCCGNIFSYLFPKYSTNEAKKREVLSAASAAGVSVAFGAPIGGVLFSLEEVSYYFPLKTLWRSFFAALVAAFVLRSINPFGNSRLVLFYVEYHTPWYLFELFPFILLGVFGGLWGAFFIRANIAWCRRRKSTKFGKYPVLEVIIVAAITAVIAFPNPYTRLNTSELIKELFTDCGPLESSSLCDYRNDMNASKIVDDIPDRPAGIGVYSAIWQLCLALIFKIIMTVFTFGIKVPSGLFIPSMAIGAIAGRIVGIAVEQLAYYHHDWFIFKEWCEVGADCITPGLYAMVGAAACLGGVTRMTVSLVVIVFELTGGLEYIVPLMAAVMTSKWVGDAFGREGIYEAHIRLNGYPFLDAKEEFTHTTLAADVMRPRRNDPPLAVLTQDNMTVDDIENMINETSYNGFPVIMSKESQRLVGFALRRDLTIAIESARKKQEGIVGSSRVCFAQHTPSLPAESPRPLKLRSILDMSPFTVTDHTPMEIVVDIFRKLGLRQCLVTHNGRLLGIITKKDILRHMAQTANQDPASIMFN
inactive: erlotinib 0.008 | [1] 0.089 | [2] 0.059 | [3] 0.044 | [4] 0.024 | [5] -0.002 | [6] 0.025 | [7] -0.017 | [8] -0.012 | [9] 0.033 | IRAK-1-4 Inhibitor I 0.005 | [10] -0.008 | ralimetinib 0.026 | [11] -0.043 | [12] -0.049 | [13] -0.066 | pinometostat -0.043 | [14] -0.012 | [15] 0.051

COX7C (UniProt P15954)
UniProt P15954, sequence (P15954 whole entry, looked up): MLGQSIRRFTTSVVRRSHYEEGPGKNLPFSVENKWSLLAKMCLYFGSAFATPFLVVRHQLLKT
inactive: erlotinib -0.006 | [1] 0.134 | [2] 0.209 | [3] 0.154 | [4] -0.174 | [5] 0.073 | [6] 0.08 | [7] 0.27 | [8] -0.003 | [9] 0.047 | IRAK-1-4 Inhibitor I -0.013 | ibrutinib 0.057 | [10] -0.013 | ralimetinib 0.301 | [11] 0.041 | [12] 0.184 | [13] 0.074 | pinometostat 0.092 | [14] 0.022 | [15] 0.009

CRLF3 (UniProt Q8IUI8)
UniProt Q8IUI8, sequence (Q8IUI8 whole entry, looked up): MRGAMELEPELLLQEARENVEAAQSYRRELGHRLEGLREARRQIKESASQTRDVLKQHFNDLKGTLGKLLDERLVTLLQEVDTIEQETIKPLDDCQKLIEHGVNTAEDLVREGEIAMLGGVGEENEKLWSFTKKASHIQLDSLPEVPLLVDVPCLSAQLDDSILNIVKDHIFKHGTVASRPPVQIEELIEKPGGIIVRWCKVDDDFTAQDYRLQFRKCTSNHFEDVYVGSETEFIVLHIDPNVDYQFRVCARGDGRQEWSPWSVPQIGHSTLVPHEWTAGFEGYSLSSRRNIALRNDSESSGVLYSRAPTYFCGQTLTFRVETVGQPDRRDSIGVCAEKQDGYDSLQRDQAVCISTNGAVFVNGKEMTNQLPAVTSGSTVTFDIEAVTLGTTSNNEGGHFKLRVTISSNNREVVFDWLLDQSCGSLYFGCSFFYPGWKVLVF
inactive: erlotinib 0.09 | [1] -0.034 | [2] 0.036 | [3] -0.015 | [4] 0.076 | [5] 0.019 | [6] -0.018 | [7] -0.028 | [8] 0.027 | [9] -0.04 | IRAK-1-4 Inhibitor I 0 | ibrutinib -0.047 | [10] -0.079 | ralimetinib 0.008 | [11] -0.122 | [12] -0.166 | [13] 0.013 | pinometostat -0.001 | [14] 0.015 | [15] -0.035

COASY isoform 2 (UniProt Q13057)
UniProt Q13057, sequence (Q13057 whole entry, looked up): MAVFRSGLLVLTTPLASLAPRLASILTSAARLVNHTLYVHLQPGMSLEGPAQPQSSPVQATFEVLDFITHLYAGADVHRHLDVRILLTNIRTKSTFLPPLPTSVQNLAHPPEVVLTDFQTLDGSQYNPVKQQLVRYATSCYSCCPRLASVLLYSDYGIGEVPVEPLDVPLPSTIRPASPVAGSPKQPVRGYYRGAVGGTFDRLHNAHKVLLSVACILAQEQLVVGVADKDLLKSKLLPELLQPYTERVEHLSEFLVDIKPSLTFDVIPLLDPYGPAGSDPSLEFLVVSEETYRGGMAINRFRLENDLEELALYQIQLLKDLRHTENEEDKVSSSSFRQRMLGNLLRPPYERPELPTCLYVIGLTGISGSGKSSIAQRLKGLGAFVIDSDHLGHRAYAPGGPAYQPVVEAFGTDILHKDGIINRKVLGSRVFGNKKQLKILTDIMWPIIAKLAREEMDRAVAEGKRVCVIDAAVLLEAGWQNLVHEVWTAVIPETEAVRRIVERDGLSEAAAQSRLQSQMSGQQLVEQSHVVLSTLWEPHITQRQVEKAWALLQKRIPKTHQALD
inactive: erlotinib -0.022 | [1] 0.1 | [2] 0.042 | [3] -0.067 | [4] 0.032 | [5] 0.01 | [6] 0.076 | [7] 0.043 | [8] -0.011 | [9] 0.092 | IRAK-1-4 Inhibitor I 0.039 | ibrutinib 0.004 | [10] -0.016 | ralimetinib -0.032 | [11] -0.063 | [12] 0.037 | [13] -0.02 | pinometostat 0.005 | [14] -0.018 | [15] 0.079

CEPT1 (UniProt Q9Y6K0)
UniProt Q9Y6K0, sequence (Q9Y6K0 whole entry, looked up): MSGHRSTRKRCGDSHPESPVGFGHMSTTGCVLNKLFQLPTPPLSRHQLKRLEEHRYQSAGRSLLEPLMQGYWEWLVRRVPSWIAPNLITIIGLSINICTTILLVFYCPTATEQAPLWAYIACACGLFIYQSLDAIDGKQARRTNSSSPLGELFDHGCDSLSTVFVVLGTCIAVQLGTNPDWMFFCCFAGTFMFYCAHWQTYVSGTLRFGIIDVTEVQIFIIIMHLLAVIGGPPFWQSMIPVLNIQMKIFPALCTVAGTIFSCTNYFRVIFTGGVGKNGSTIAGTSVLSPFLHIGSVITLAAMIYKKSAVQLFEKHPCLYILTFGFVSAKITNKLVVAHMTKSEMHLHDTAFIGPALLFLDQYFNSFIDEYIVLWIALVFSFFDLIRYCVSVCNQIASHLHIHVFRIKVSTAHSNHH
active: [12] -0.466
inactive: erlotinib 0.099 | [1] 0.034 | [2] 0.016 | [3] 0.107 | [4] 0.037 | [5] 0.047 | [6] 0.011 | [7] 0.071 | [8] 0.007 | [9] -0.074 | IRAK-1-4 Inhibitor I 0.035 | ibrutinib -0.014 | [10] 0.072 | ralimetinib -0.026 | [11] 0.073 | [13] -0.118 | pinometostat -0.016 | [14] 0.023 | [15] 0.118

CNOT4 isoform 6 (UniProt O95628)
UniProt O95628, sequence (O95628 whole entry, looked up): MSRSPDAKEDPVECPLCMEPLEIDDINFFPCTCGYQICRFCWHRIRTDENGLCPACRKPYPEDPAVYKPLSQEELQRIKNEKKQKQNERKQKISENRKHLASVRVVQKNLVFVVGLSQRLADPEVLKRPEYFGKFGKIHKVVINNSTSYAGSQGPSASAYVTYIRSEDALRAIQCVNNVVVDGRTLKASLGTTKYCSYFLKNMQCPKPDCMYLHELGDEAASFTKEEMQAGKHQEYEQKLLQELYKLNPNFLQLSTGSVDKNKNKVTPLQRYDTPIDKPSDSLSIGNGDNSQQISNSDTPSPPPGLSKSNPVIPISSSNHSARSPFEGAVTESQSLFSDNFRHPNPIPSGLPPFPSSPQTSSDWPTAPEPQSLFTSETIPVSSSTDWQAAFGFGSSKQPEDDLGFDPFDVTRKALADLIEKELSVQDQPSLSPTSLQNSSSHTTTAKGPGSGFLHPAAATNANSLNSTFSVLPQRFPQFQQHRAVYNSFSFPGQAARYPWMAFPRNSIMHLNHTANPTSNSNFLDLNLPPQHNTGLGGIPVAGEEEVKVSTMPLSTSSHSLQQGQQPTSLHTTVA
inactive: erlotinib 0.004 | [1] 0.06 | [2] 0.026 | [3] 0.014 | [4] 0.03 | [5] 0.003 | [6] -0.007 | [7] -0.043 | [8] -0.011 | [9] 0.044 | IRAK-1-4 Inhibitor I 0.044 | ibrutinib 0.016 | [10] -0.062 | ralimetinib -0.048 | [11] 0.002 | [12] 0.038 | [13] -0.019 | pinometostat -0.025 | [14] 0.018 | [15] 0.051

CIR1 (UniProt Q86X95)
UniProt Q86X95, sequence (Q86X95 whole entry, looked up): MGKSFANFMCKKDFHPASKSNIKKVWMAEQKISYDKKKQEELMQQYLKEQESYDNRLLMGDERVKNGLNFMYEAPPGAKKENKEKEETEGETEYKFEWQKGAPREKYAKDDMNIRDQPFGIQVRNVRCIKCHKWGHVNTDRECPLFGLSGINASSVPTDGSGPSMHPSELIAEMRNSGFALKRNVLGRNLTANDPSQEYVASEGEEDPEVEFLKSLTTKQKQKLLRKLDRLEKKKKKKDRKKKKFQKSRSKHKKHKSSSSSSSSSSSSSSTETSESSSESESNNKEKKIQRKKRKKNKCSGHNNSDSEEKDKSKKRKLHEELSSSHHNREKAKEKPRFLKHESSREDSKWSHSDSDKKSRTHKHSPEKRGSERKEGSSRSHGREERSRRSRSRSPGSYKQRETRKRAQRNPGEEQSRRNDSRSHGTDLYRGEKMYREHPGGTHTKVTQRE
inactive: erlotinib -0.008 | [1] -0.035 | [2] -0.254 | [3] 0.055 | [4] -0.054 | [5] -0.029 | [6] -0.144 | [7] -0.016 | [8] -0.008 | [9] 0.002 | IRAK-1-4 Inhibitor I -0.023 | ibrutinib 0.121 | [10] -0.05 | ralimetinib 0.083 | [11] 0.128 | [12] 0.198 | [13] 0.175 | pinometostat 0.169 | [15] 0.022

CETN3 (UniProt O15182)
UniProt O15182, sequence (O15182 whole entry, looked up): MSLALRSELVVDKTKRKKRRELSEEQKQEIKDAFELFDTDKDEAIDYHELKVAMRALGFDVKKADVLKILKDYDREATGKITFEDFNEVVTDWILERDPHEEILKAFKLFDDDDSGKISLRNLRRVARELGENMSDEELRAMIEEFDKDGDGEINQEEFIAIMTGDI
inactive: erlotinib -0.098 | [1] 0.009 | [2] -0.065 | [3] -0.022 | [4] 0.027 | [5] 0.077 | [6] -0.12 | [7] -0.055 | [8] 0.041 | [9] -0.125 | IRAK-1-4 Inhibitor I 0.031 | ibrutinib -0.022 | [10] -0.006 | ralimetinib -0.075 | [11] 0.035 | [12] -0.038 | [13] 0.039 | pinometostat 0.016 | [14] -0.002 | [15] -0.18

CASP8 isoform 9 (UniProt Q14790)
UniProt Q14790, sequence (Q14790 whole entry, looked up): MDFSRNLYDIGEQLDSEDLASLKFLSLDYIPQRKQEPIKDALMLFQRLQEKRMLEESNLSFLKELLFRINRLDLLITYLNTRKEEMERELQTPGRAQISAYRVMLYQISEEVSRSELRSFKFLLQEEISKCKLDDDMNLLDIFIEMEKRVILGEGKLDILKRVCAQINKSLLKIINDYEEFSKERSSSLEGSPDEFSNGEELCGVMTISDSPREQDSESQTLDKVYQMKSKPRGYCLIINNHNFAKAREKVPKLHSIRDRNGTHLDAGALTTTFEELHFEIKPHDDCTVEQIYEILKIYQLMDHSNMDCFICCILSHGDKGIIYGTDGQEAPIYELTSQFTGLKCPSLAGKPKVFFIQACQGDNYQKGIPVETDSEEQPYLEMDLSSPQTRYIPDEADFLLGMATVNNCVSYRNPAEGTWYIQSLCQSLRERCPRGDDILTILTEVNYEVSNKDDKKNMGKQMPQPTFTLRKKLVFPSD
inactive: erlotinib -0.008 | [1] 0.056 | [2] -0.055 | [3] -0.023 | [4] 0.021 | [5] 0.052 | [6] -0.078 | [7] 0.104 | [8] -0.051 | [9] -0.014 | IRAK-1-4 Inhibitor I -0.056 | ibrutinib -0.027 | [10] 0.098 | ralimetinib -0.058 | [11] -0.092 | [12] -0.264 | [13] -0.025 | pinometostat 0.124 | [14] 0.028 | [15] 0
